DT40 TDP1 no CPT: qHTS for Inhibitors of human tyrosyl-DNA phosphodiesterase 1 (TDP1): qHTS in cells in absence of CPT. Potency, µM (highest dose often 46.2 µM), inactives show at the highest dose activity change, negative = growth inhibition, actives largely listed as inhibitors. DT40 Tdp1-/- hTDP1 cells, no CPT, ATP luminescence, 48 h. 420,000 tested, 15% active. AID 686978, 2013; note: potency is the fitted concentration of half-maximal effect; % is set by controls: 0 for no effect and ±100 for the full control effect; nearly all actives have a fitted effect of over 55% in size
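DT40 Tdp1-/-;hTDP1 cells, no CPT (DMSO vehicle only), 400 cells/well; compounds pin-transferred; ≥48 hr, 37 °C; CellTiter-Glo 30 min RT dark, luminescence read.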
IL1B secr inh: blocks inflammasome-driven IL-1 beta release. THP-1 LPS/ATP IL-1B secretion, AlphaLISA, 16 h; active compounds read low. activity change, % at 57.5 µM. 360,000 tested, 4.7% active; in the data active = activity change below about -50%; inconclusive = mostly about -30% to -49%; note: % is set by controls: 0 for no effect and ±100 for the full control effect
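Secreted IL-1B measured by AlphaLISA bead assay after 16 h compound exposure of THP-1 cells; compounds (final up to 57.5 uM) added 1 h before LPS (250 ng/mL) and ATP (1.25 mM) stimulation; lower signal means less secretion.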
HepG2 viability: counter-screen for TGF-b inhibitors: cytotoxicity in HepG2 cells. HepG2 CAGA-GFP viability, ATP luminescence, 18 h. Potency, µM (highest dose often 46.1 µM), inactives show at the highest dose activity change, negative = cytotoxicity, hits mostly cytotoxic. 410,000 tested, 0.76% active. AID 588856; note: potency is the fitted concentration of half-maximal effect
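CellTiter-Glo luminescence gave cytotoxicity after 18 hours at 37 degrees C. The cells were HepG2 CAGA-GFP in 1% FBS DMEM, stimulated with 500 pg/mL TGF-beta after compound addition. %Activity was normalised to no-cell wells (complete cell-killing) and DMSO (no toxicity), and curves were fitted and classified.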
DT40 TDP1 CPT: growth inhibition of DT40 Tdp1-/-;hTDP1 cells with camptothecin (screen for TDP1 inhibitors); chicken DT40 Tdp1-/-;hTDP1 cells + 20 nM CPT, ATP luminescence, 48 h; Potency, µM (titrated, usually from 46.2 µM), for inactives: at the highest dose activity change, negative = growth inhibition, hits mostly inhibitors; 420,000 tested, 12% active; AID 686979; note: potency is the fitted concentration of half-maximal effect; % is set by controls: 0 for no effect and ±100 for the full control effect; nearly all actives have a fitted effect of over 55% in size
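Chicken DT40 Tdp1-/- cells stably complemented with human TDP1 were seeded at 400 cells/well in medium containing 20 nM camptothecin, exposed to pin-transferred compounds, and grown at 37 °C for at least 48 hr. Viability was read as ATP luminescence.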
S-ASM inh: blocks human secretory acid sphingomyelinase | P17405 | placental ASM, HMU-PC fluorogenic substrate, 60 min | Potency, µM (titrated, usually from 57.5 µM), without a hit: at the highest dose activity change, negative = inhibition, usual class: inhibitors | 340,000 tested, 0.006% active | AID 504937; note: potency is the fitted concentration of half-maximal effect
Target sequence (P17405 47-631 limits assumed): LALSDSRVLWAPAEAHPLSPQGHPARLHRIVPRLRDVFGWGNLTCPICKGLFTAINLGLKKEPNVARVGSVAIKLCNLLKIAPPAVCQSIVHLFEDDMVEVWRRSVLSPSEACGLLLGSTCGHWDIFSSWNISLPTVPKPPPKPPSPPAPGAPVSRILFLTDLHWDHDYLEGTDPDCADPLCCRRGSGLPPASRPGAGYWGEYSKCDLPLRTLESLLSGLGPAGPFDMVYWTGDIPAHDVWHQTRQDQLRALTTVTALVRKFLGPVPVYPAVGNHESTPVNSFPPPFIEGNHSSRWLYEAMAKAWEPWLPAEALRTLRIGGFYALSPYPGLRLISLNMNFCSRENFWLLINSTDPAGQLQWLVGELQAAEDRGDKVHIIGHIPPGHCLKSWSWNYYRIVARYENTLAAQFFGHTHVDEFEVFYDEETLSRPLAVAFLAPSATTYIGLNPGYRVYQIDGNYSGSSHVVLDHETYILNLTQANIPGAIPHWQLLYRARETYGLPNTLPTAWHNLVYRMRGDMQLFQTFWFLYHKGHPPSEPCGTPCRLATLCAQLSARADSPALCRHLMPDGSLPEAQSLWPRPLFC
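HMU-PC0 cleavage (9 uM final) by human placental ASM, 60 min at 37 °C following 10 min compound exposure at RT; stopped at pH 10, fluorescence Ex 386/Em 447 nm.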
TGFb SMAD3 inh: TGF-b pathway inhibition. AID 588855. 410,000 tested, 1.2% active. Potency, µM (highest dose often 46.1 µM), for inactives: at the highest dose activity, negative = inhibition, actives largely listed as inhibitors. HepG2 CAGA-GFP TGF-b/SMAD3 reporter, GFP fluorescence, 18 h; TGF-beta stimulated, 500 pg/mL final; note: potency is the fitted concentration of half-maximal effect; % is set by controls: 0 for no effect and ±100 for the full control effect; nearly all actives have a fitted effect of over 65% in size
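TGF-beta reporter screen: HEPG2 CAGA-GFP, 1% FBS, 500 pg/mL TGF-beta final, 18 h; per-cell GFP summed per well; curves fitted and categorized by class.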
Active calls of the source: *; i = inactive; ? = inconclusive; . = not tested or not shown; [ ] = another dose, or the depositor's remark. This is a sample that favours compounds with a hit; in the whole collection about 19% have one here. Unless noted, calls come from the whole dose curve; as a rule, active = well fitted curve in the direction sought with a large enough effect; inconclusive = small, poorly fitted or top-dose-only effect, or another doubt; inactive = no such curve, though single readings can be large; an effect the other way counts as inactive or inconclusive.

SMILES	DT40 TDP1 no CPT	IL1B secr inh	HepG2 viability	DT40 TDP1 CPT	S-ASM inh	TGFb SMAD3 inh
CCOC(=O)c1ccc(-n2c(CN(CC)CC)nc3ccc([N+](=O)[O-])cc3c2=O)cc1	?	36.0	-38.0%	18.4µM*	-8.1%	?
CCCC(=O)N1CCN(c2ccc(NC(=O)c3ccco3)cc2)CC1	4.4%	23.9	-9.7%	-3.9%	1.1%	-9.6%
Cc1ccc(Sc2cc(C(=O)NCCN(C)C)c3ccccc3n2)cc1	?	-29.1	-41.8%	?	3.4%	-9.3%
CCOc1ccc(NCc2nnc(SCC(=O)Nc3nc(-c4ccccc4)cs3)n2-c2ccccc2)cc1	23.1µM*	-14.1	-40.2%	?	1.8%	?
Cc1nn(C)c2c1c(-c1ccccc1)cc(=O)n2C(C)C(=O)NCc1ccc(F)cc1 (stereo unspecified)	?	.	4.0%	?	.	-1.6%
O=C(NCc1ccco1)c1cc(-c2ccco2)on1	?	-19.6	-14.7%	23.1µM*	2.1%	-2.0%
O=C(NC1CCCCC1)C(c1ccco1)N(C(=O)c1csnn1)c1cccc(F)c1 (stereo unspecified)	-19.2%	-5.9	8.8%	?	-1.8%	2.7%
O=C(N(Cc1ccccc1)c1ccccn1)C12CC3CC(CC(C3)C1)C2	16.4µM*	-23.6	-21.6%	25.9µM*	-1.5%	20.4%
COc1ccc(S(=O)(=O)Nc2cccc3c2O[C@H](CN(C)C)[C@@H](C)CN([C@H](C)CO)C3=O)cc1	-1.5%	16.6	5.8%	8.9%	5.0%	-5.6%
CN1CCN(c2ccc(CNC(=O)C3Cc4c(-c5cccc(F)c5)ccnc4O3)cc2)CC1 (stereo unspecified)	20.6µM*	?	-30.3%	?	.	2.9%
O=C(Nc1ccc(N2CCN(C(=O)c3ccc(Cl)cc3)CC2)cc1)c1ccc(Br)o1	?	-69.0*	-17.6%	?	-4.5%	-22.8%
COCC(=O)Nc1cc(C(=O)NC2Cc3ccccc3C2)cc2nc(-c3cccnc3)n(C)c12	-13.1%	.	.	-9.6%[9.04 µM]	.	.
CN(C)c1ccc(/C=C/c2ncnc3ccccc23)cc1	15.8µM*	.	-26.7%	?	.	248.7%
COc1ccccc1CNS(=O)(=O)c1ccc(N2CCCCS2(=O)=O)cc1	23.1µM*	.	-10.0%	?	.	-22.3%
CN1CCN(c2nc3c(c(=O)n(C)c(=O)n3C)n2Cc2cccc3ccccc23)CC1	-29.7%	-17.0	-2.0%	-6.4%	-0.4%	-29.2%
O=C(Nc1ccc(F)c(Cl)c1)N1CC=C(c2c[nH]c3ccccc23)CC1	16.4µM*	.	-82.4%	23.1µM*	.	19.0%
COc1ccc(-c2cccc(N3CCN(c4ccccn4)CC3)n2)cc1OC	18.4µM*	28.8	-21.7%	16.4µM*	.	22.7%
CCOC(=O)C1CCCN(S(=O)(=O)c2c(C)noc2C)C1 (stereo unspecified)	7.1%	27.4	12.8%	-5.7%	0.7%	4.0%
Cc1ccc(N2CCN(CC(O)COc3cccc(C)c3)CC2)cc1 (stereo unspecified)	?	2.6	-20.3%	23.1µM*	-0.2%	-0.3%
Cc1ccsc1C(=O)NNC(=O)COc1ccccc1Cl	-17.2%	1.6	6.6%	-4.6%	8.1%	3.3%
CN(c1ccccc1)S(=O)(=O)c1cccc(NC(=O)CN2CCCc3ccccc32)c1	18.4µM*	-28.3	-4.1%	?	-1.0%	?
O=C(CN1C(=O)CCc2cc(S(=O)(=O)N3CCOCC3)ccc21)NCc1ccccc1Cl	-14.5%	.	-14.7%	-0.2%	.	-22.6%
Cc1cccc(OCc2nnc(SCC(=O)NCCc3ccccc3)o2)c1	-7.8%	12.6	-0.2%	-1.3%	1.8%	-0.1%
COc1ccc(CNC(=O)c2[nH]c(C(F)(F)F)nc2-c2ccccc2)cc1OC	-17.4%	6.0	-11.7%	-29.1%	.	-10.4%
O=C(N/N=C/c1cc2ccccc2nc1Cl)c1ccncc1	4.61µM*	101.7	4.7%	2.59µM*	-2.5%	17.0%
SMILES	DT40 TDP1 no CPT	IL1B secr inh	HepG2 viability	DT40 TDP1 CPT	S-ASM inh	TGFb SMAD3 inh
COc1cccc(NC(=O)C2CCN(c3nc4ccccc4nc3C(F)(F)F)CC2)c1	14.6µM*	.	-30.5%	23.1µM*	.	?
O=C(NC(=S)N1CCN(c2ccc([N+](=O)[O-])cc2Cl)CC1)c1ccco1	16.4µM*	11.1	7.0%	20.6µM*	-1.0%	?
NS(=O)(=O)c1ccc(N2N=C(c3ccccc3)CC2c2ccccc2Br)cc1 (stereo unspecified)	-24.6%	-10.8	-93.0%	-26.5%	i	?
COc1ccc(-c2cc(C(=O)Nc3ccc(S(N)(=O)=O)cc3)c3ccccc3n2)cc1OC	?	13.0	-23.4%	-9.8%	286.3%	-7.8%
O=C(CSc1nnc(-c2ccccn2)n1Cc1ccco1)c1ccc(Cl)cc1	29.1µM*	-2.8	-22.6%	16.4µM*	-8.5%	-12.8%
COc1ccc(CCNC(=O)c2cc(-c3ccco3)on2)cc1OC	16.4µM*	?	5.9%	10.3µM*	-4.3%	-17.0%
Cc1nc(SCC(=O)NCc2cccs2)nc(C)c1C	5.3%	36.9	3.3%	14.5%	-1.4%	-13.0%
CC(=O)Nc1ccc(S(=O)(=O)NCCS(=O)(=O)N2CCN(c3ccccc3)CC2)cc1	-15.9%	45.7	-16.7%	?	-3.3%	-4.2%
Cc1cc(C(C)(C)C)oc1C(=O)N(CC(=O)NC1CCCC1)c1cccc(C(F)(F)F)c1	?	-21.3	-11.8%	18.4µM*	-1.1%	?
Cc1noc(C)c1S(=O)(=O)N1CCN(c2ccc(Cl)cc2)CC1	-7.3%	-4.1	5.01µM*	?	-10.1%	-8.0%
Cc1ccccc1CNC(=O)Cn1ccc2cc(S(=O)(=O)N3CCCCCC3)ccc21	?	0.0	-1.6%	?	-2.4%	-5.9%
CC(=O)c1ccc(N(C(=O)CS(=O)CC(=O)Nc2ccc(F)cc2)C(C(=O)NC2CCCCC2)c2cccs2)cc1 (stereo unspecified)	?	7.3	1.4%	-26.3%	3.1%	-4.9%

Screening data (PubChem)
